# According to article PMC11062922 (Nature Chemical Biology, 2023):
# Where two headings read alike, the source gives them in different places.
# Assays:
# Conditions in all cases: read-out: apparent Kd, n = 1
# AXL = test system: AXL
# CAMKK2 = test system: CAMKK2
# CDC7 = test system: CDC7
# CDK4 = test system: CDK4
# DYRK1A = test system: DYRK1A
# ERCC2 = test system: ERCC2
# MAP2K5 = test system: MAP2K5
# [1] = compound concentrations:100 nM and 1000 nM (sheet 'Lestaurtinib' of Supplementary Table 1),run:Lestaurtinib_02487_R1,Plate:MR012
# [2] = compound concentrations:100 nM and 1000 nM (sheet 'Lestaurtinib' of Supplementary Table 1),run:Lestaurtinib_02496_R3,Plate:MR013
# [3] = compound concentrations:100 nM and 1000 nM (sheet 'Lestaurtinib' of Supplementary Table 1),run:Lestaurtinib_02572_R1,Plate:MR015
# [4] = compound concentrations:100 nM and 1000 nM (sheet 'Lestaurtinib' of Supplementary Table 1),run:Lestaurtinib_02724_R3,Plate:MR021
# [5] = compound concentrations:100 nM and 1000 nM (sheet 'Lestaurtinib' of Supplementary Table 1),run:Lestaurtinib_02339_R2,Plate:MR001
# [6] = compound concentrations:100 nM and 1000 nM (sheet 'Lestaurtinib' of Supplementary Table 1),run:Lestaurtinib_02437_R3,Plate:MR007
# [7] = compound concentrations:100 nM and 1000 nM (sheet 'Lestaurtinib' of Supplementary Table 1),run:Lestaurtinib_02473_R3,Plate:MR010
# [8] = compound concentrations:100 nM and 1000 nM (sheet 'Lestaurtinib' of Supplementary Table 1),run:Lestaurtinib_02496_R2,Plate:MR013
# [9] = compound concentrations:100 nM and 1000 nM (sheet 'Lestaurtinib' of Supplementary Table 1),run:Lestaurtinib_02381_R2,Plate:MR004
# [10] = compound concentrations:100 nM and 1000 nM (sheet 'Lestaurtinib' of Supplementary Table 1),run:Lestaurtinib_02896_R1,Plate:MR030
# [11] = compound concentrations:100 nM and 1000 nM (sheet 'Lestaurtinib' of Supplementary Table 1),run:Lestaurtinib_02443_R2,Plate:MR009
# [12] = compound concentrations:100 nM and 1000 nM (sheet 'Lestaurtinib' of Supplementary Table 1),run:Lestaurtinib_02482_R3,Plate:MR011
substance,measurement,setting,value
Lestaurtinib,potency estimated from few doses,"AXL; compound concentrations:100 nM and 1000 nM (sheet 'Lestaurtinib' of Supplementary Table 1),run:Lestaurtinib_02443_R3,Plate:MR009",2.13 µM
same,potency estimated from few doses,AXL; [1],0.6 µM
same,potency estimated from few doses,AXL; [2],2.23 µM
same,potency estimated from few doses,AXL; [3],1.42 µM
same,potency estimated from few doses,AXL; [4],1.34 µM
same,potency estimated from few doses,CAMKK2; [5],1.82 µM
same,potency estimated from few doses,CAMKK2; [6],0.149 µM
same,potency estimated from few doses,CAMKK2; [7],1.93 µM
same,potency estimated from few doses,CAMKK2; [1],0.596 µM
same,potency estimated from few doses,CAMKK2; [8],2.18 µM
same,potency estimated from few doses,"CAMKK2; compound concentrations:100 nM and 1000 nM (sheet 'Lestaurtinib' of Supplementary Table 1),run:Lestaurtinib_02566_R2,Plate:MR014",1.96 µM
same,potency estimated from few doses,CAMKK2; [3],1.81 µM
same,potency estimated from few doses,"CDC7; compound concentrations:100 nM and 1000 nM (sheet 'Lestaurtinib' of Supplementary Table 1),run:Lestaurtinib_02367_R1,Plate:MR003",1.4 µM
same,potency estimated from few doses,"CDC7; compound concentrations:100 nM and 1000 nM (sheet 'Lestaurtinib' of Supplementary Table 1),run:Lestaurtinib_02367_R3,Plate:MR003",1 µM
same,potency estimated from few doses,CDC7; [9],1.53 µM
same,potency estimated from few doses,CDC7; [7],2.08 µM
same,potency estimated from few doses,"CDC7; compound concentrations:100 nM and 1000 nM (sheet 'Lestaurtinib' of Supplementary Table 1),run:Lestaurtinib_02748_R3,Plate:MR024",1.65 µM
same,potency estimated from few doses,"CDC7; compound concentrations:100 nM and 1000 nM (sheet 'Lestaurtinib' of Supplementary Table 1),run:Lestaurtinib_02752_R1,Plate:MR025",1.24 µM
same,potency estimated from few doses,"CDC7; compound concentrations:100 nM and 1000 nM (sheet 'Lestaurtinib' of Supplementary Table 1),run:Lestaurtinib_02752_R2,Plate:MR025",1.76 µM
same,potency estimated from few doses,"CDC7; compound concentrations:100 nM and 1000 nM (sheet 'Lestaurtinib' of Supplementary Table 1),run:Lestaurtinib_02795_R3,Plate:MR022",1.51 µM
same,potency estimated from few doses,CDC7; [10],0.591 µM
same,potency estimated from few doses,"CDC7; compound concentrations:100 nM and 1000 nM (sheet 'Lestaurtinib' of Supplementary Table 1),run:Lestaurtinib_02896_R2,Plate:MR030",1.33 µM
same,potency estimated from few doses,"CDC7; compound concentrations:100 nM and 1000 nM (sheet 'Lestaurtinib' of Supplementary Table 1),run:Lestaurtinib_03260_R2,Plate:MR033",1.69 µM
same,potency estimated from few doses,"CDK4; compound concentrations:100 nM and 1000 nM (sheet 'Lestaurtinib' of Supplementary Table 1),run:Lestaurtinib_02367_R2,Plate:MR003",2.19 µM
same,potency estimated from few doses,"CDK4; compound concentrations:100 nM and 1000 nM (sheet 'Lestaurtinib' of Supplementary Table 1),run:Lestaurtinib_02407_R2,Plate:MR005",1.65 µM
same,potency estimated from few doses,"CDK4; compound concentrations:100 nM and 1000 nM (sheet 'Lestaurtinib' of Supplementary Table 1),run:Lestaurtinib_02438_R1,Plate:MR008",2.24 µM
same,potency estimated from few doses,"CDK4; compound concentrations:100 nM and 1000 nM (sheet 'Lestaurtinib' of Supplementary Table 1),run:Lestaurtinib_02438_R3,Plate:MR008",2.25 µM
same,potency estimated from few doses,CDK4; [11],2.23 µM
same,potency estimated from few doses,CDK4; [12],2.22 µM
same,potency estimated from few doses,"CDK4; compound concentrations:100 nM and 1000 nM (sheet 'Lestaurtinib' of Supplementary Table 1),run:Lestaurtinib_02606_R1,Plate:MR019",1.72 µM
same,potency estimated from few doses,CDK4; [4],1.99 µM
same,potency estimated from few doses,"CDK4; compound concentrations:100 nM and 1000 nM (sheet 'Lestaurtinib' of Supplementary Table 1),run:Lestaurtinib_02766_R2,Plate:MR027",1.37 µM
same,potency estimated from few doses,CDK4; [10],1.4 µM
same,potency estimated from few doses,DYRK1A; [5],2.31 µM
same,potency estimated from few doses,"DYRK1A; compound concentrations:100 nM and 1000 nM (sheet 'Lestaurtinib' of Supplementary Table 1),run:Lestaurtinib_02381_R3,Plate:MR004",0.82 µM
same,potency estimated from few doses,DYRK1A; [11],1.58 µM
same,potency estimated from few doses,"DYRK1A; compound concentrations:100 nM and 1000 nM (sheet 'Lestaurtinib' of Supplementary Table 1),run:Lestaurtinib_02566_R1,Plate:MR014",1.58 µM
same,potency estimated from few doses,"DYRK1A; compound concentrations:100 nM and 1000 nM (sheet 'Lestaurtinib' of Supplementary Table 1),run:Lestaurtinib_02577_R2,Plate:MR016",1.67 µM
same,potency estimated from few doses,DYRK1A; [4],0.987 µM
same,potency estimated from few doses,"DYRK1A; compound concentrations:100 nM and 1000 nM (sheet 'Lestaurtinib' of Supplementary Table 1),run:Lestaurtinib_02766_R1,Plate:MR027",1.76 µM
same,potency estimated from few doses,DYRK1A; [10],1.69 µM
same,potency estimated from few doses,"DYRK1A; compound concentrations:100 nM and 1000 nM (sheet 'Lestaurtinib' of Supplementary Table 1),run:Lestaurtinib_03172_R3,Plate:MR031",1.44 µM
same,potency estimated from few doses,ERCC2; [6],1.32 µM
same,potency estimated from few doses,ERCC2; [1],0.161 µM
same,potency estimated from few doses,ERCC2; [8],1.44 µM
same,potency estimated from few doses,ERCC2; [2],1.59 µM
same,potency estimated from few doses,"ERCC2; compound concentrations:100 nM and 1000 nM (sheet 'Lestaurtinib' of Supplementary Table 1),run:Lestaurtinib_02572_R2,Plate:MR015",0.261 µM
same,potency estimated from few doses,"MAP2K5; compound concentrations:100 nM and 1000 nM (sheet 'Lestaurtinib' of Supplementary Table 1),run:Lestaurtinib_02364_R1,Plate:MR002",2.24 µM
same,potency estimated from few doses,"MAP2K5; compound concentrations:100 nM and 1000 nM (sheet 'Lestaurtinib' of Supplementary Table 1),run:Lestaurtinib_02381_R1,Plate:MR004",1.34 µM
same,potency estimated from few doses,MAP2K5; [9],2.42 µM
same,potency estimated from few doses,"MAP2K5; compound concentrations:100 nM and 1000 nM (sheet 'Lestaurtinib' of Supplementary Table 1),run:Lestaurtinib_02437_R1,Plate:MR007",2.43 µM
same,potency estimated from few doses,"MAP2K5; compound concentrations:100 nM and 1000 nM (sheet 'Lestaurtinib' of Supplementary Table 1),run:Lestaurtinib_02473_R2,Plate:MR010",2.44 µM
same,potency estimated from few doses,MAP2K5; [12],2.35 µM
